Among all 39,000 compounds or so, about 3,300 (8.5%) were called active. Shown is part of a subset that was picked to be rich in actives.

This assay concerns HepG2. As to the kind of experiment: cytotoxicity call (relative viability < 0.9). As to conditions: 10 µM.
Turning to `O=c1nc(NCc2ccco2)cc[nH]1`, the cytotoxicity call is “inactive”.
Then `COc1ccc(S(=O)(=O)N(C)C[C@@H]2Oc3ccc(NC(=O)c4ccncc4)cc3CC(=O)N([C@H](C)CO)C[C@@H]2C)cc1`, with “inactive”; and `N=C(N)c1ccc2nc(-c3cc(CC(=O)N[C@@H](CC(=O)O)C(=O)O)cc(-c4cc(S(N)(=O)=O)ccc4O)c3O)[nH]c2c1`, with “inactive”; and `C[C@@H]1CN([C@H](C)CO)C(=O)c2ccccc2-c2ccccc2CO[C@@H]1CN(C)C(=O)Nc1ccccc1C(F)(F)F`, with “inactive”.
The same measure for `CN(C)CCCNC(=O)C[C@H]1CC[C@H]2[C@@H](COc3ccc(NC(=O)c4ccccc4F)cc3C(=O)N2C)O1`: “inactive”; for `COc1ccccc1OCC(O)CN1CCN(CC(=O)Nc2c(C)cccc2C)CC1.Cl.Cl` (centres undefined): “inactive”; for `CC(=O)N1Cc2cc(C(=O)NCC(F)(F)F)nc(-c3cccc(-c4cc5ccccc5o4)c3)c2[C@H]1CCO`: “inactive”.
Consider `COc1ccc(NC(=O)Nc2ccc3c(c2)C(=O)N([C@@H](C)CO)C[C@H](C)[C@H](CN(C)S(=O)(=O)c2ccc(C)cc2)OCCCC[C@H](C)O3)cc1`, for which the cytotoxicity call is “active”.
On to `C[C@@H]1CCCCO[C@H](CN(C)S(=O)(=O)c2ccc(Cl)cc2)[C@@H](C)CN([C@H](C)CO)C(=O)c2cc(NS(=O)(=O)c3ccccc3)ccc2O1`, for which the cytotoxicity call was “inactive”.
On to `COC(=O)C=Cc1cc(OC)c(OC)c(OC)c1`, for which the cytotoxicity call is “inactive”.
The same measure for `C[C@H](CO)N1C[C@H](C)[C@H](CN(C)S(=O)(=O)c2ccc(Cl)cc2)OCCCC[C@H](C)Oc2ccc(NC(=O)Nc3cccc4ccccc34)cc2C1=O`: “inactive”; for `Cc1ccc(S(=O)(=O)N(C)C[C@@H]2Oc3ccc(NC(=O)CCN4CCOCC4)cc3C(=O)N([C@H](C)CO)C[C@@H]2C)cc1`: “inactive”.
Then `Cc1noc(C)c1S(=O)(=O)N(C)C[C@@H]1Oc2ccc(NS(=O)(=O)c3ccc(Cl)cc3)cc2CC(=O)N([C@@H](C)CO)C[C@@H]1C`, with “inactive”; and `COc1ccc(CN(C)C[C@@H]2Oc3c(NS(=O)(=O)c4cn(C)cn4)cccc3C(=O)N([C@H](C)CO)C[C@@H]2C)cc1`, with “inactive”.
Then `Cc1ccc(NC(=O)n2c3ccccc3c3ccccc32)cc1`, with “active”.
Take `C[C@H]1CN([C@@H](C)CO)C(=O)c2cccc(NC(=O)Nc3ccc(F)cc3)c2O[C@H]1CN(C)S(C)(=O)=O`: the cytotoxicity call is “inactive”.
The same measure for `COc1ccc(NC(=O)N(C)C[C@H]2OCCCC[C@H](C)Oc3ccc(NS(=O)(=O)c4ccc(Cl)cc4)cc3C(=O)N([C@@H](C)CO)C[C@@H]2C)cc1`: “inactive”; for `CC1(C)S[C@@H]2[C@H](NC(=O)[C@H](N)c3ccc(O)cc3)C(=O)N2[C@H]1C(=O)O`: “inactive”.
The same measure for `CC(C)NC(=O)Nc1ccc2c(c1)C(=O)N([C@@H](C)CO)C[C@H](C)[C@@H](CN(C)Cc1ccc(Cl)c(Cl)c1)OCCCC[C@H](C)O2`: “inactive”; for `N#Cc1ccc(CN)cc1`: “inactive”; for `C=CC[C@@H](CC(=O)N[C@H](CO)Cc1ccccc1)C(=O)N[C@H](COC(=O)[C@@H](CC=C)Cc1ccc(F)cc1)Cc1c[nH]c2ccccc12`: “inactive”.
Turning to `CC(C)NC(=O)Nc1ccc2c(c1)C(=O)N([C@@H](C)CO)C[C@H](C)[C@@H](CN(C)C(=O)Nc1ccc(F)cc1)OCCCC[C@H](C)O2`, the cytotoxicity call is “inactive”.
Then `Cc1noc(C)c1NC(=O)N(C)C[C@@H]1OCCCC[C@@H](C)Oc2ccc(NC(=O)Nc3ccc(C(F)(F)F)cc3)cc2C(=O)N([C@H](C)CO)C[C@@H]1C`, with “inactive”.
The same measure for `CC(C)(C)S(=O)N1Cc2cc(C(=O)NCc3ccc4c(c3)OCO4)nc(-c3cccc(-c4cccc(F)c4)c3)c2[C@H]1CCO` (some centres undefined): “active”.
The same measure for `CO[C@H]1CN(C)C(=O)c2cc(NS(C)(=O)=O)ccc2OC[C@H](C)N(S(C)(=O)=O)C[C@H]1C`: “inactive”; for `C[C@@H]1CCCCO[C@@H](CN(C)Cc2ccc3c(c2)OCO3)[C@H](C)CN([C@H](C)CO)C(=O)c2cc(NC(=O)CCC(F)(F)F)ccc2O1`: “inactive”.
`O=C(C[C@@H]1C[C@H]2c3cc(NC(=O)Nc4ccc(C(F)(F)F)cc4)ccc3O[C@H]2[C@@H](CO)O1)NC1CCCCC1`: the cytotoxicity call is “inactive”.
Then `COCC(=O)Nc1ccc2c(c1)C(=O)N(C)C[C@H](OC)[C@@H](C)CN(C(=O)Cc1ccccn1)[C@H](C)CO2`, with “active”.
Turning to `CN(C)CCCNC(=O)C[C@@H]1C=C[C@H](NS(=O)(=O)c2ccccc2)[C@H](CO)O1`, the cytotoxicity call is “inactive”.
Then `Cc1noc(C)c1NC(=O)N[C@@H]1C=C[C@@H](CC(=O)NCCCN(C)C)O[C@H]1CO`, with “inactive”; and `C[C@@H]1CN([C@H](C)CO)C(=O)c2cc(NS(=O)(=O)c3cn(C)cn3)ccc2O[C@@H](C)CCCCO[C@@H]1CN(C)C`, with “inactive”.
The same measure for `C[C@@H]1CN([C@@H](C)CO)C(=O)c2cc(NC(=O)Cc3cn(C)c4ccccc34)ccc2O[C@@H]1CN(C)C(=O)Nc1cccc2ccccc12`: “active”.
Then `COc1ccc(NC(=O)Nc2cccc3c2O[C@@H](CN(C)Cc2ccc(C(=O)Nc4ccccc4N)cc2)[C@@H](C)CN([C@H](C)CO)C3=O)cc1`, with “inactive”; and `Cc1noc(C)c1S(=O)(=O)N(C)C[C@H]1Oc2ccc(NC(=O)NC(C)C)cc2CC(=O)N([C@H](C)CO)C[C@@H]1C`, with “inactive”.
Regarding `Cc1ccc(OC(=O)n2c3ccccc3c3ccccc32)cc1`, the cytotoxicity call is “inactive”.
The same measure for `Cc1ccc(S(=O)(=O)N(C)C[C@@H]2Oc3ccc(NC(=O)Nc4ccc(C(F)(F)F)cc4)cc3CC(=O)N([C@H](C)CO)C[C@H]2C)cc1`: “inactive”; for `CN1C(=O)c2cc(NC(=O)c3ccc(F)c(F)c3)ccc2OC[C@H]2O[C@H](CC(=O)N3CCOCC3)CC[C@H]21`: “inactive”; for `CC(C)(C)OC(=O)C[C@H]1CC=CC[C@@H](CC(=O)NCCO)C(=O)N[C@@H](Cc2ccccc2)COC1=O`: “inactive”.
For `Clc1ccc(C2=Nc3cccc4cccc(c34)N2)cc1`, the cytotoxicity call is “inactive”.
The same measure for `C[C@@H]1CN([C@@H](C)CO)C(=O)c2cc(NC(=O)Nc3ccc4c(c3)OCO4)ccc2O[C@@H]1CN(C)Cc1ccc(Oc2ccccc2)cc1`: “active”; for `C[C@H]1CN([C@@H](C)CO)C(=O)c2cc(NS(=O)(=O)c3cccs3)ccc2O[C@H]1CN(C)S(=O)(=O)c1cccs1`: “inactive”; for `C[C@@H]1CCCCO[C@H](CN(C)Cc2ccccc2)[C@@H](C)CN([C@@H](C)CO)C(=O)c2cc(NC(=O)CCCCCC(=O)Nc3ccccc3N)ccc2O1`: “inactive”.
Turning to `O=C(CCCCC(=O)N/N=C/[C@H](O)[C@@H](O)[C@H](O)[C@H](O)CO)NO`, the cytotoxicity call is “inactive”.
The same measure for `C[C@@H]1CN([C@@H](C)CO)C(=O)c2cccc(NC(=O)Nc3ccc(C(F)(F)F)cc3)c2O[C@@H]1CN(C)S(=O)(=O)c1ccc(F)cc1`: “inactive”; for `COc1ccc(CN(C)C[C@H]2OCCCC[C@H](C)Oc3ccc(NC(=O)Nc4ccc(OC)cc4)cc3C(=O)N([C@@H](C)CO)C[C@H]2C)cc1`: “active”; for `CCS(=O)(=O)N1C[C@]2(CN(Cc3cccc(c3)Cl)[C@@H](CO)c3c2c2ccc(cc2n3C)OC)C1`: “inactive”.
Then `O=C(Nc1ccc(Oc2ccc(Cl)cc2)c(Cl)c1)c1cc(I)cc(I)c1O`, with “active”; and `COc1ccc2c3c(n(c2c1)C)[C@@H](CO)N(Cc1cc(cc(c1)OC)OC)C[C@]13CCN(CC1)S(=O)(=O)c1cn(cn1)C`, with “inactive”; and `C[C@H](CO)N1C[C@H](C)[C@H](CN(C)C(=O)NC2CCCCC2)Oc2ccc(NC(=O)Nc3ccc(C(F)(F)F)cc3)cc2CC1=O`, with “inactive”.
As to `C[C@@H]1CN([C@@H](C)CO)C(=O)c2cc(NC(=O)Nc3ccccc3)ccc2O[C@@H](C)CCCCO[C@H]1CN(C)Cc1ccncc1`, the cytotoxicity call is “inactive”.
The same measure for `C[C@@H]1CCCCO[C@@H](CN(C)C(=O)c2ccccc2)[C@@H](C)CN([C@H](C)CO)C(=O)c2cc(NC(=O)Nc3ccc(C(F)(F)F)cc3)ccc2O1`: “active”.
For the molecule `C[C@@H]1CCCCO[C@@H](CN(C)C(=O)c2ccncc2)[C@@H](C)CN([C@@H](C)CO)C(=O)c2cc(NS(=O)(=O)c3cn(C)cn3)ccc2O1`, the cytotoxicity call is “inactive”.
Then `COC1C=COC2(C)Oc3c(C)c(O)c4c(O)c(c(C=NN5CCN(C)CC5)c(O)c4c3C2=O)NC(=O)C(C)=CC=CC(C)C(O)C(C)C(O)C(C)C(OC(C)=O)C1C` (centres undefined), with “inactive”; and `CC(=O)OC1CC(OC(C)=O)C2(C)C(CC(=O)C3(C)C2CCC2(C)C(c4ccoc4)OC(=O)C4OC423)C1(C)C` (centres undefined), with “inactive”.
Turning to `C=CCC[C@@H](Cc1ccc(F)cc1)C(=O)OC[C@@H](NC(=O)[C@@H](CC=C)CC(=O)N[C@@H](CO)Cc1ccccc1)C(C)(C)C`, the cytotoxicity call was “inactive”.
Then `C[C@@H]1CN([C@@H](C)CO)C(=O)c2ccccc2-c2ccccc2CO[C@@H]1CN(C)C(=O)Nc1ccc(-c2ccccc2)cc1`, with “inactive”.
The same measure for `O=C(O)c1ccc(O)cc1O`: “inactive”; for `CCCNC(=O)N(C)C[C@H]1Oc2cc(C#Cc3ccccn3)ccc2S(=O)(=O)N([C@@H](C)CO)C[C@@H]1C`: “inactive”; for `Cc1ccc(S(=O)(=O)N(C)C[C@@H]2OCCCC[C@@H](C)Oc3ccc(NC(=O)C4CCCCC4)cc3C(=O)N([C@H](C)CO)C[C@H]2C)cc1`: “inactive”.
The same measure for `C[C@H]1CCCCO[C@H](CN(C)S(=O)(=O)c2ccccc2)[C@@H](C)CN([C@@H](C)CO)C(=O)c2cc(NC(=O)Nc3ccc4c(c3)OCO4)ccc2O1`: “active”; for `C[C@H](CO)N1C[C@H](C)[C@H](CN(C)C(=O)c2ccccc2)OCCCC[C@H](C)Oc2ccc(NC(=O)c3ccccc3)cc2C1=O`: “inactive”; for `CC(C)(C)C(=O)Nc1c[nH]c(=O)[nH]c1=O`: “inactive”.
With `O=C(C[C@@H]1C[C@H]2c3cc(NS(=O)(=O)c4ccccc4)ccc3O[C@H]2[C@H](CO)O1)NCC(F)(F)F`, the cytotoxicity call was “inactive”.
The same measure for `COc1ccc(NC(=O)Nc2ccc3c(c2)C(=O)N([C@@H](C)CO)C[C@@H](C)[C@H](CN(C)CC2CCCCC2)O3)cc1`: “inactive”; for `CCN(CC)CCc1nc(-c2ccccc2)no1.O=C(O)CC(O)(CC(=O)O)C(=O)O`: “active”.
The same measure for `C[C@@H]1CN([C@@H](C)CO)C(=O)c2cc(NC(=O)Nc3ccc(C(F)(F)F)cc3)ccc2O[C@@H](C)CCCCO[C@H]1CN(C)S(=O)(=O)c1cn(C)cn1`: “inactive”; for `C[C@H]1CCCCO[C@H](CN(C)C(=O)Nc2ccc3c(c2)OCO3)[C@@H](C)CN([C@@H](C)CO)C(=O)c2cc(NC(=O)Nc3ccc(C(F)(F)F)cc3)ccc2O1`: “inactive”.
On to `C[C@H](CO)N1C[C@H](C)[C@@H](CN(C)C(=O)Nc2ccc3c(c2)OCO3)Oc2ncc(-c3cncnc3)cc2C1=O`, for which the cytotoxicity call was “active”.
Then `C[C@@H]1CN([C@H](C)CO)C(=O)c2cccc(NS(=O)(=O)c3ccc(F)cc3)c2O[C@H]1CN(C)S(=O)(=O)c1ccccc1`, with “inactive”.

The values above are taken from the antibiotic and cytotoxicity screens of Wong et al. (2023).
